Reference: PMC4336329 (PLoS ONE, 2015)
Screen size: about 310,000 compounds; about 2,200 (0.71%) showed an effect of 50% or more. The effect is printed as a negative number. Many of the other results were omitted from the sample, so strong results are more common in it than they were.

Target: human ether-à-go-go-related gene (hERG) potassium channel (human, UniProt Q12809)
Assay: primary screen, population patch clamp on CHO cells stably expressing hERG; higher = less effect of the substance

human ether-à-go-go-related gene (hERG) potassium channel, sequence (Q12809 whole entry, looked up): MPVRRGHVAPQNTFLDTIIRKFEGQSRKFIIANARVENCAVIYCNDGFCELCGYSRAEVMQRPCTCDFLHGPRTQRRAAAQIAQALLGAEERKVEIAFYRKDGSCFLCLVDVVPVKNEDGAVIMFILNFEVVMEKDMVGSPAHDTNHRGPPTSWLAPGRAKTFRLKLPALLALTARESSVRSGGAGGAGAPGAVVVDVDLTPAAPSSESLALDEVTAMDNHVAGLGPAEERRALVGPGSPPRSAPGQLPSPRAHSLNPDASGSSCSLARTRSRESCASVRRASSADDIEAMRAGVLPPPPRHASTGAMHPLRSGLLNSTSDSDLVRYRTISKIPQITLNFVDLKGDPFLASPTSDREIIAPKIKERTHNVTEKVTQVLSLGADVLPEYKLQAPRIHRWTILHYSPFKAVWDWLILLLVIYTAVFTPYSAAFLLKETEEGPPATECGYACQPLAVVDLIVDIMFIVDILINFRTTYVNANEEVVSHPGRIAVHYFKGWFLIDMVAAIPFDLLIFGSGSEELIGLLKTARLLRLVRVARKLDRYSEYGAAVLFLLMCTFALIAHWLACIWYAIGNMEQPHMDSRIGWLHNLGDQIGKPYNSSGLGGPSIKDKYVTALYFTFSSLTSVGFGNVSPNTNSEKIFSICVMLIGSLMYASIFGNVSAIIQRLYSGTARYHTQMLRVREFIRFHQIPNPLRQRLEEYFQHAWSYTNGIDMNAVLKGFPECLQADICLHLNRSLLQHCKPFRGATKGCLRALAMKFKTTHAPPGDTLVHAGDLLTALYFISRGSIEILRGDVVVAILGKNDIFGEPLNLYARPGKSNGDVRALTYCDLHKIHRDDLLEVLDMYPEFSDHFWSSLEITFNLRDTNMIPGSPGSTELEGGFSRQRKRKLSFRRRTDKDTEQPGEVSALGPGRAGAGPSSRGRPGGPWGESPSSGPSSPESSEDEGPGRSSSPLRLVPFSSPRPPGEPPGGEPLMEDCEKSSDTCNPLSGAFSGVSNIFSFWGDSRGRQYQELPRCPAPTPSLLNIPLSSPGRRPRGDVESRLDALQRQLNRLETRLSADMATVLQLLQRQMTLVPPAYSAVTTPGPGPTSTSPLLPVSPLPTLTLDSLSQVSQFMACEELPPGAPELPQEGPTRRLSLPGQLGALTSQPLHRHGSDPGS

Row | SMILES | hERG current change (%, negative = inhibition) at 1uM
1 | Cc1ccccc1NC(=O)N1CCC(C(=O)c2ccc(F)cc2)CC1 | 17.6%
2 | CCOC(=O)C1CCCN(Cc2ccc(OC)cc2OC)C1 (centres unmarked) | -13.6%
3 | CCCN(CCC)CC(O)CN(c1ccccc1)S(=O)(=O)c1ccc(C)cc1 (centres unmarked) | -88.6%
4 | COc1cccc(CN(C(=O)CN2C(=O)c3ccccc3S2(=O)=O)C(C(=O)NCC2CCCO2)c2ccco2)c1 (centres unmarked) | -50.1%
5 | Cc1ccc(OCCCC(=O)Nc2ccc(S(N)(=O)=O)cc2)cc1 | 9.66%
6 | CCOC(=O)C1CCN(CC(O)COCc2ccc(Cl)cc2)CC1.Cl (centres unmarked) | -58.6%
7 | CCN(CC(=O)NCc1ccc(F)cc1)Cc1nc2cc(Cl)ccc2c(=O)[nH]1 | -52.5%
8 | OCCC1CN(CCCn2cccn2)CCN1Cc1ccccc1 (centres unmarked) | 8.59%
9 | Cc1cc(N2CCN(c3ccccc3)CC2)n2ncnc2n1 | -7.73%
10 | Cc1ccc(NC(=O)C2CC(=O)N(CCc3ccccc3)C2)c(C)c1 (centres unmarked) | 2.1%
11 | CN1CCN(C(=O)CCC(=O)NCc2ccc(F)cc2)CC1 | 9.84%
12 | CC(=O)Nc1cc(C(C)(C)C)c(O)c(C(C)(C)C)c1 | 13.4%
13 | O=C(Nc1cccc(Cl)c1N1CCOCC1)c1ccc([N+](=O)[O-])o1 | 3.63%
14 | Cc1cccc(NS(=O)(=O)c2cccc([N+](=O)[O-])c2)n1 | 13.7%
15 | Nc1cc(=O)[nH]c(SCC(=O)Nc2ccc(Cl)c(Cl)c2)n1 | 1.55%
16 | C=CC(=O)NC(C)(C)CCN1CCOCC1 | 8.55%
17 | Nc1cccc(Cl)c1N1CCOCC1 | 9%
18 | Cc1nc(NCCN2CCOCC2)c2oc3ccccc3c2n1.Cl | -8.71%
19 | CCN(CC)c1ccc(CNc2nc3ccccc3n2CCN2CCOCC2)cc1 | -76.1%
20 | C=CC[C@@H](C)CC(=O)C(CCCN=[N+]=[N-])SOOc1ccccc1 (some centres unmarked) | 11.2%
21 | Nc1c(Cl)cc(C(=O)c2c3ccc(C(F)(F)F)cc3[n+]([O-])n2CCC[NH3+])cc1Cl.[Cl-] | -37.3%
22 | CCOC(=O)N1CCN(C(=O)CSCC(=O)Nc2nc(-c3ccc(C)cc3)cs2)CC1 | 1.87%
23 | Cc1cc(C)c(CN2CCC(n3nccc3NC(=O)c3ccccc3Cl)CC2)cc1C | 1.2%

Row | SMILES | hERG current change (%, negative = inhibition) at 1uM
24 | Cc1cc(=O)n(C)c(=O)n1CCCCOc1ccc([N+](=O)[O-])cc1 | -66.8%
25 | O=C(c1cc(-c2ccc(O)cc2)on1)N1CCCc2ccccc21 | 8.9%
26 | COc1ccc(CN2C3CCCC2CC(NC(=O)Nc2ccccc2C)C3)cc1 (centres unmarked) | -36.5%
27 | CCCNC(=O)N1[C@H]2CC[C@@H]1C(C(=O)OC)=C(c1ccc3ccccc3c1)C2 | 4.04%
28 | COc1ccc(C2c3c(ccc4ccccc34)Oc3ncn4nc(Cc5ccc(OC)c(OC)c5)nc4c32)cc1 (centres unmarked) | 2.05%
29 | COc1cccc(-c2cccc(NC(=O)C3CCN(Cc4cccc(C)n4)CC3)c2)c1 | -46.7%
30 | Cc1cccc(NCc2nc3ccccc3n2Cc2ccccc2)c1 | 12%
31 | Cc1ccc(S(=O)(=O)N2CCCCC2)cc1NC(=O)CN1CC=C(c2ccccc2)CC1 | -0.529%
32 | Cc1cc(Cl)ccc1OCC(=O)NNC(=O)CCOc1ccccc1 | -0.757%
33 | Cl.OC(COc1ccccc1)CN1CCC(Cc2ccccc2)CC1 (centres unmarked) | -78%
34 | N#Cc1ccc(-c2ccc(OCC(O)CN3CCOCC3)cc2)cc1 (centres unmarked) | 7.69%
35 | Cc1ccc(N(CC(O)CN2CCCC2)S(=O)(=O)c2ccc(C)cc2)cc1.Cl (centres unmarked) | -81.7%
36 | CN(Cc1cnn(C)c1)C(=O)c1ccc(OC2CCN(CCc3ccccc3)CC2)cc1 | -8.79%
37 | CCOc1ccccc1C(=O)NCC(=O)NC(C)c1ccc(-n2ccnc2)cc1 (centres unmarked) | -58.3%
38 | Cc1ccc(S(=O)(=O)N(CC(=O)O)Cc2ccccc2F)cc1 | 6.83%
39 | CCCSc1nc(C)c(C(C)=O)cc1C#N | 7.88%
40 | C/C(=N\NC(=O)c1ccccc1[N+](=O)[O-])c1ccc(Br)s1 | 14.7%
41 | CCN1CCN(c2ncnc3scc(-c4ccc(C)cc4)c23)CC1 | 3.26%
42 | N#Cc1ccc(CN2CCN(C(=O)c3cccc(S(=O)(=O)N4CCCCCC4)c3)CC2)cc1 | -51.3%
43 | CCc1ccccc1NC(=O)/C(=C/c1ccccc1)c1ccccc1 | -4.2%
44 | COc1ccc(N2C(=O)C(Cl)=C(N3CCCC(C)C3)C2=O)cc1 (centres unmarked) | 9.04%
45 | Cc1nn(-c2ccccc2)c(Cl)c1/C=C(\CC(=O)O)c1nc2ccccc2s1 | 2.95%
46 | CCCCCCCC(=O)NNC(=O)c1c(O)c2ccccc2[nH]c1=O | 9.8%

Row | SMILES | hERG current change (%, negative = inhibition) at 1uM
47 | CCCCCCN1C2=NCCN2c2ccccc21.Cl | -82.3%
48 | Cc1ccc(N2C(=O)C(CN3CCCC3)C2c2ccccc2)cc1 (centres unmarked) | -70.6%
49 | COc1ccccc1C(=O)Nc1ccnn1C1CCN(Cc2ccn[nH]2)CC1 | 1.62%
50 | CCOC(=O)c1c2ccc(OCC(=O)NN)cc2n2ccccc12 | 13.3%
51 | COc1ccc(C(=O)N2CCC(C(=O)Nc3ccc(OC)c(OC)c3)CC2)cc1 | 10.7%
52 | Cc1ccc(Cl)cc1N1CCN(S(=O)(=O)c2cnc[nH]2)CC1 | 1.64%
53 | CC1CCCN(CC(=O)Nc2ccc(S(=O)(=O)N3CCCCCC3)cc2)C1 (centres unmarked) | -1.45%
54 | COc1ccc(C(=O)NCCN2CCN(C(=O)c3ccc(OC)cc3)CC2)cc1 | -22.1%
55 | CSC1=NC2(CC(c3ccccc3)Oc3cc(O)ccc32)CC(C)(C)N1 (centres unmarked) | -68.8%
56 | CCOC(=O)c1c(C)[nH]c(C)c1S(=O)(=O)NCC1CCN(Cc2ccccc2F)CC1 | 8.12%
57 | OCCOc1cccc(CN2CCC(CO)(CCOc3ccccc3)CC2)c1 | -2.72%
58 | CCn1cc(CNC(=O)c2ccc3nc(Cc4ccccc4F)oc3c2)cn1 | 11.3%
59 | Cc1ccccc1OCCC(=O)Nc1ccccc1C(=O)N1CCCCC1 | 10.9%
60 | Nc1nc(CN2CCN(c3ccccc3)CC2)nc(Nc2ccc(Cl)cc2)n1 | -44.8%
61 | O=C1c2ccccc2C(=O)N1CCn1ccnc1 | 17.7%
62 | CCOC(=O)C1(CCOc2ccccc2)CCN(Cc2ccc(F)c(OC)c2)CC1 | 5.6%
63 | Cc1cc(Cl)ccc1OCCCC(=O)N1CCN(C)CC1 | 0.322%
64 | O=c1[nH]c(=O)c2nc3ccccc3nc2[nH]1 | 2.78%
65 | O=C(NC1CCCN(c2ccc(C(F)(F)F)cn2)C1)c1ccncc1 (centres unmarked) | -51.8%
66 | C=CCNC(=S)/C(=C(\[O-])c1ccc(Cl)cc1)[n+]1ccccc1 | 11.2%
67 | O=C(O)c1ccc2c(c1)OCCOCCOCCOCCOCCO2 | -12.4%
68 | COc1cc(OC)c(NC(=S)NCc2ccc(F)cc2)cc1Cl | 8.5%
69 | Cc1nc2c(n1C1CCCCC1)C(=O)c1ccccc1C2=O | 19.1%

Row | SMILES | hERG current change (%, negative = inhibition) at 1uM
70 | Cc1cccc(C)c1NC(=O)CSc1nc2[nH]c(=O)cc(O)c2s1 | 4.15%
71 | COc1ccc(NC(=S)N(CCCN2CCOCC2)C(C)c2cc3cccc(OC)c3o2)cc1 (centres unmarked) | 3.7%
72 | COc1ccc(CC2(CO)CCN(Cc3cnn(-c4ccccc4)c3)CC2)cc1 | -57.2%
73 | CCC(=O)/C=C1\Sc2ccccc2N1CC | 4.38%
74 | O=C(c1ccco1)N1CCN(c2ncnc3c2[nH]c2ccc(Cl)cc23)CC1 | -70.1%
75 | COc1cc(/C=C/C2=CC(C)(C)NC(=S)N2)cc(OC)c1OC | 8.95%
76 | CCOc1ccc(S(=O)(=O)n2nc(C)cc2C)cc1 | 13.8%
77 | COCCn1nnnc1C(c1ccc(OC)cc1OC)N1CCN(c2ccccc2)CC1 (centres unmarked) | -54.1%
78 | O=C1CCCc2c1nn(-c1ccccc1)[n+]2[O-] | 6.47%
79 | Cc1ccc2nc(CSc3nnc(-c4ccco4)o3)cc(=O)n2c1 | -54%
80 | CN1CCCC(C(=O)c2ccc(Cl)cc2)C1 (centres unmarked) | -2.93%
81 | CCCCC(=O)N1CCCC(c2nc3c(nnn3Cc3cc(C)ccc3C)c(=O)[nH]2)C1 (centres unmarked) | 3.86%
82 | FCCCOc1ccc(/C=N/OCc2ccc(Cl)cc2Cl)cc1 | 9.53%
83 | N#Cc1cccc(Nc2c3c(nc4ccccc24)CCC3)c1 | -18%
84 | COC(=O)c1ccc(CN2CCC(n3nccc3NC(=O)C3CCCC3)CC2)cc1 | -26.7%
85 | CCCCc1ccc(NC(=S)N2CCCC(C)C2)cc1 (centres unmarked) | 10.2%
86 | Nc1[nH]c(N=NC(=O)c2ccccc2O)c2ccccc12 | -57.5%
87 | O=C(COC(=O)CCC(=O)c1ccc(F)cc1)Nc1nnc(-c2ccccc2)o1 | -0.682%
88 | Cc1ccc(NC(=O)CCC(=O)c2ccc(Br)cc2)cc1 | 10.9%
89 | CSc1ccccc1NS(=O)(=O)c1cccc2nonc12 | 7.17%
